Only some compounds are listed: those with a hit (about 22% of all), similar ones and a draw of the others.
CYP2C19 act: human CYP2C19 activators, primary screen, biochemical, luminescence; Cytochrome P450 2C19 (Homo sapiens), P33261; recombinant CYP2C19, luciferin-H EGE luminescence; hits give high values; 0 = fully inhibited enzyme, 1 = untreated enzyme; activation factor at 5 µM; 96,000 tested, under 10 active; AID 1025, 2008;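 active = activation factor of at least 2 at 5 µM in the primary screen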;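 also: 0 = wells with 2.5 mM tranylcypromine and 1 = vehicle-only wells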
CYP2C9 inhib: blockers of cytochrome P450 2C9 activity – biochemical, luminescence, ADME assay, primary screen; CYP2C9 Supersomes, luciferin-H conversion; inhibition, % at 5 µM; 96,000 compounds, 20% hits; AID 777, 2007;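 active = blocking of liver enzyme CYP2C9 beyond about 50% at 5 µM, limit read from the data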
Target sequence (P11712 whole entry, looked up): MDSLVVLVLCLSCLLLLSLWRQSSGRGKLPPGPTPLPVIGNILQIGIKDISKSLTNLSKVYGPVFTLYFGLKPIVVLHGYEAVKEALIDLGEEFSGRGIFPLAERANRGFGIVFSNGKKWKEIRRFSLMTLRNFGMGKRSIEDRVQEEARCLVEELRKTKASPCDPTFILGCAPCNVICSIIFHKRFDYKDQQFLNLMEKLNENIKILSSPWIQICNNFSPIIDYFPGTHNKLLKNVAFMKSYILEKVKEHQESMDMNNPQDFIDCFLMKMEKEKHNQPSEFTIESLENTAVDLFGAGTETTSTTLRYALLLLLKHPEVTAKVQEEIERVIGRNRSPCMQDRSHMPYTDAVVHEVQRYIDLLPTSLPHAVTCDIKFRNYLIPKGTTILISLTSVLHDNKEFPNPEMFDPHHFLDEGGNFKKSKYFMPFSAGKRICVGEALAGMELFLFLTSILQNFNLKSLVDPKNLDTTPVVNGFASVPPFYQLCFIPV
CYP2C9 act: human CYP2C9 activators, primary screen, biochemical, luminescence. Cytochrome P450 2C9 (Homo sapiens), P11712. recombinant CYP2C9, luciferin-H conversion; hits give high values; factor 1 = untreated enzyme, 0 = blocked. activation factor at 5 µM. 96,000 compounds, 1.4% hits;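 active = activation factor of 2 or more for CYP2C9 at a 5 µM dose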;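 also: 0 = sulfaphenazole-blocked wells and 1 = vehicle-only wells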
Measles CPE: compounds protecting cells from measles virus cytopathic effect, primary screen, measles RdRp inhibitor project, single point, MLSMR library, absorbance; Measles virus-infected cells, CPE protection; protection (pct of control), % at 4 µM; 140,000 compounds, 1.5% hits; AID 841, 2007; in the data active = protection mostly above about 24%, no sharp cut-off; inactive = mostly below about 26%
CYP2C19 inh: blockers of cytochrome P450 2C19 activity – biochemical, luminescence, ADME assay, primary screen; P33261; CYP2C19 Supersomes, luciferin-H EGE luminescence, 30 min; inhibition, % at 5 µM; 96,000 compounds, 21% hits; AID 778, 2007;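 active = CYP2C19 inhibition above a set limit at 5 µM in the primary screen, cut at about 50% in these data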;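 also: plate controls were negative control wells for no effect and 2.5 mM tranylcypromine positive control for full effect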
* marks the source's active call; other numbers are inactive results; / = not tested or not shown.

SMILES	CYP2C19 act	CYP2C9 inhib	CYP2C9 act	Measles CPE	CYP2C19 inh
COc1ccccc1C(=O)NCCn1cc(SCC(=O)Nc2cc(C)on2)c2ccccc21	/	/	/	15	/
COc1cc(OC)cc(C(=O)Nc2c(F)cccc2F)c1	/	/	/	7	/
COc1ccc(NC(=O)CN2CCN(c3ccc(Cl)cc3)CC2)c(OC)c1	0.5	41	0.6	6	47
O=[N+]([O-])c1cc(C(F)(F)F)cc([N+](=O)[O-])c1N1CCN(S(=O)(=O)c2ccccc2)CC1	/	/	/	11	/
Cc1ccc(C)c(N2CCN(C(=O)c3ccc(CS(=O)(=O)c4ccccc4C)o3)CC2)c1	0.7	69*	0.3	12	35
COC(=O)CCC(=O)NC(=S)Nc1cc(Cl)ccc1Cl	0.5	53*	0.5	4	54*
CCCOC(=O)CSc1nnc(-c2ccc(Cl)cc2Cl)o1	0.8	-47	1.5	3	18
NC(N)=Nc1nc(CCN2C(=O)c3ccccc3C2=O)cs1	0.4	6	0.9	5	55*
O=C(Nc1ccccc1C1CC1)c1cccs1	0.9	43	0.6	11	11
CCCCOC(=O)C1=C(C)NC2(O)c3ccccc3C(=O)C12O (stereo not drawn)	0.8	46	0.5	4	20
COc1ccc(CCNc2oc(-c3ccccc3OC)nc2C#N)cc1OC	0	72*	0.3	6	98*
COc1ccc(CCNC(=O)CSc2nnc(NC(C)=O)s2)cc1OC	/	/	/	11	/
CCN(CC)C(=O)CSC1=Nc2ccccc2C2=NC(c3ccccc3)C(=O)N12 (stereo not drawn)	0.7	61*	0.4	17	26
Cc1ccccc1NS(=O)(=O)c1ccc(F)cc1	0	64*	0.4	15	96*
C=CCn1cc(C(=O)NCc2ccco2)c(=O)c2cc(S(=O)(=O)N3CCCCCC3)ccc21	0.6	89*	0.1	5	44
O=C(Nc1ccccc1C(=O)NCc1ccco1)c1ccco1	0.6	71*	0.3	15	36
Cc1ccc(C(C(=O)NC2CCCCC2)N(C(=O)Cc2c[nH]c3ccccc23)c2ccccc2C)o1 (stereo not drawn)	/	/	/	14	/
CCC(=O)N(CCC(c1ccco1)c1ccccc1OC)Cc1cccs1 (stereo not drawn)	0	96*	0	22	96*
COc1ccccc1NC(=O)c1oc2ccc(C)cc2c1C	1	-103	2*	2	4
CC(=O)Nc1cc(C(=O)N2CCCC2)ccc1Sc1ccc(C)cc1	0.4	36	0.6	10	65*
CCN(c1cccc(C)c1)S(=O)(=O)c1ccc2c3c(cccc13)C(=O)N2	/	/	/	6	/
COC(=O)c1ccc(CN(C)S(=O)(=O)c2ccc(C)cc2)o1	0.1	58*	0.4	25	91*
COc1ccc(C(C)NC(=O)c2ccoc2C)cc1OC (stereo not drawn)	0.8	8	0.9	2	20
O=C(NCCN1CCOCC1)c1ccc(CS(=O)(=O)Cc2ccccc2F)o1	0.9	1	1	5	5
Cc1cc(Cl)ccc1OCC(=O)NCCCn1ccnc1	/	/	/	8	/
SMILES	CYP2C19 act	CYP2C9 inhib	CYP2C9 act	Measles CPE	CYP2C19 inh
O=c1cc(CSc2nnc(-c3cccs3)n2Cc2ccccc2)nc2sc3ccccc3n12	0.1	95*	0	12	93*
Nn1c(SCC(=O)N2CCCCC2)nnc1-c1ccncc1	0.9	5	0.9	4	14
Cc1ccc(CNC(=O)CSc2c3c(nc4cc(Cl)ccc24)CCCC3)o1	0.2	39	0.6	16	80*
O=C(CSc1ncnc2c1cnn2-c1ccccc1)Nc1ccc2c(c1)OCO2	0.7	63*	0.4	12	28
CCn1nnnc1SCC(=O)Nc1ccc(OC)cc1	/	/	/	13	/
COc1ccc(S(=O)(=O)N2CCCC(C(=O)Nc3ccc(OC)c(OC)c3)C2)cc1 (stereo not drawn)	1	-10	1.1	7	2
Cc1ccc(C)n1-c1ccc(-c2nnc3n2CCCCC3)s1	0.6	64*	0.4	5	37
N#CCCn1cc(/C=N/NC(=O)c2ccncc2)c(-c2ccccc2)n1	0.5	68*	0.3	11	53*
